Results as given in PubChem BioAssay (Tox21).
Values joined by “and” are separate entries in the source; they are usually repeats but may differ in a detail not shown here. Equal entries are not always repeated. Inconclusive results are not listed. Some compounds were tested as several samples or in several runs, with calls that do not always agree. Active and inactive are the calls of the source. Unless noted, calls come from the whole dose curve; as a rule, active = well fitted curve in the direction sought with a large enough effect in the repeat runs; inconclusive = weak or mixed curves; inactive = no such curve, though single readings can be large; an effect the other way counts as inactive or inconclusive.

Key:
[1] = qHTS assay to identify aromatase inhibitors - cell viability counter screen (AID 743084);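 note: cells stimulated with testosterone during compound exposure; nearly all actives have a fitted effect of over 55% in size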; note: potency is the fitted concentration of half-maximal effect
[2] = qHTS assay to identify small molecule that activate the aryl hydrocarbon receptor (AhR) signaling pathway - cell viability counter screen (AID 743086); note: nearly all actives have a fitted effect of over 45% in size; note: potency is the fitted concentration of half-maximal effect
How it was run: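 Cytotoxicity counter screen: CellTiter-Fluor signal (30 min, 37 C) in 4000 HepG2 cells/well carrying the DRE-luciferase reporter, following 24 h compound exposure at 37 C.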

[3] = biological target: Peroxisome proliferator-activated receptor gamma (Homo sapiens) (UniProt P37231); assay: qHTS assay to identify small molecule agonists of the peroxisome proliferator-activated receptor gamma (PPARg) signaling pathway (AID 743094; active = well fitted activation curve with a large enough effect in the signal ratio in the repeat runs, not every such curve was filed as active; the % refers to the signal ratio; note: potency is the fitted concentration of half-maximal effect)
How it was run: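 Compounds dissolved in DMSO were added to PPARg UAS-bla HEK293H cells for 17 h at 37C, and reporter expression was quantified by fluorescence intensity after 1 h with LiveBLAzer B/G FRET substrate.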

[4] = qHTS assay to identify small molecule antagonists of the peroxisome proliferator-activated receptor gamma (PPARg) signaling pathway - cell viability counter screen (AID 743194); note: nearly all actives have a fitted effect of over 55% in size; note: potency is the fitted concentration of half-maximal effect
How it was run: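 Viability was measured as CellTiter-Glo luminescence in GeneBLAzer PPARg UAS-bla HEK293H cells. These cells had been exposed 17 h at 37 C to compounds together with rosiglitazone at 50 nM final, with the beta-lactamase readout taken in the same wells.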

[5] = qHTS assay for small molecule activators of the heat shock response signaling pathway - cell viability counter screen (AID 743209); note: nearly all actives have a fitted effect of over 50% in size; note: potency is the fitted concentration of half-maximal effect
How it was run: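 Readout: CellTiter-Glo luminescence, 30 min at room temperature. System: HSE-bla HeLa cells, 1500/well, plated overnight. Treatment: compounds in DMSO, 5 h at 37 C.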

[6] = qHTS assay for small molecule activators of the heat shock response signaling pathway (AID 743210; active = well fitted activation curve with a large enough effect in the signal ratio in the repeat runs, with a control signal flat, not every such curve was filed as active; the % refers to the signal ratio;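 note: HeLa cells with beta-lactamase reporter driven by heat shock elements; series mostly up to about 63 µM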)
How it was run: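 HeLa HSE-bla cells, overnight plating; cpd in DMSO 5 h, 37 C; LiveBLAzer B/G FRET substrate 2.5 h RT; fluorescence intensity read.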

[7] = qHTS assay to identify small molecule agonists of the peroxisome proliferator-activated receptor delta (PPARd) signaling pathway - cell viability counter screen (AID 743211); note: nearly all actives have a fitted effect of over 55% in size; note: potency is the fitted concentration of half-maximal effect
How it was run: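 qHTS cell viability: PPARd-bla HEK293H; 17 h cpd, 37C; CellTiter-Glo, luminescence at 30 min RT.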

[8] = biological target: Peroxisome proliferator-activated receptor delta (Homo sapiens) (UniProt Q03181); assay: qHTS assay to identify small molecule agonists of the peroxisome proliferator-activated receptor delta (PPARd) signaling pathway (AID 743212; calls by dose curve; note: potency is the fitted concentration of half-maximal effect)
How it was run: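 HEK293H PPARd-bla cells; 5 h preincubation 37 C/5% CO2; compound (DMSO) 37 C; LiveBLAzer B/G FRET substrate 2 h RT; fluorescence intensity.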

[9] = qHTS assay to identify small molecule antagonists of the peroxisome proliferator-activated receptor delta (PPARd) signaling pathway - cell viability counter screen (AID 743213); note: nearly all actives have a fitted effect of over 50% in size; note: potency is the fitted concentration of half-maximal effect
How it was run: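 Cytotoxicity counter screen: CellTiter-Glo luminescence read 30 min after addition, in the same wells as the reporter assay. There, PPARd UAS-bla HEK293H cells (3000/well) were treated 17 h at 37 C with compound and 300 nM L165041.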

[10] = biological target: Peroxisome proliferator-activated receptor delta (Homo sapiens) (UniProt Q03181); assay: qHTS assay to identify small molecule antagonists of the peroxisome proliferator-activated receptor delta (PPARd) signaling pathway (AID 743215; active = well fitted inhibition curve with a large enough effect in the signal ratio in the repeat runs, not every such curve was filed as active; the % refers to the signal ratio;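 note: cells stimulated with agonist L165041 at 300 nM final during compound exposure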; note: potency is the fitted concentration of half-maximal effect)
How it was run: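 HEK293H UAS-bla, PPARd; agonist L165041 300 nM final with cpd in DMSO; 37 C 17 h; FRET substrate, RT 2 h; fluorescence intensity.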

[11] = biological target: Bile acid receptor (Homo sapiens) (UniProt Q96RI1); assay: qHTS assay to identify small molecule antagonists of the farnesoid-X-receptor (FXR) signaling pathway (AID 743217; active = well fitted inhibition curve with a large enough effect in the signal ratio in the repeat runs, not every such curve was filed as active; the % refers to the signal ratio)
How it was run: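 GeneBLAzer FXR-UAS-bla HEK 293T, CDCA-stimulated (50 uM final). Compound treatment 16 h, 37 °C. Detection: beta-lactamase cleavage of B/G FRET substrate, fluorescence.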

[12] = qHTS assay to identify small molecule agonists of the farnesoid-X-receptor (FXR) signaling pathway - cell viability counter screen (AID 743218); note: nearly all actives have a fitted effect of over 45% in size; note: potency is the fitted concentration of half-maximal effect
How it was run: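 Parallel cytotoxicity test: compound-treated (16 h, 37 C) HEK 293T FXR-bla reporter cells were lysed with CellTiter-Glo and luminescence recorded.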

[13] = biological target: Bile acid receptor (Homo sapiens) (UniProt Q96RI1); assay: qHTS assay to identify small molecule agonists of the farnesoid-X-receptor (FXR) signaling pathway (AID 743220; active = well fitted activation curve with a large enough effect in the signal ratio in the repeat runs, not every such curve was filed as active; the % refers to the signal ratio; note: potency is the fitted concentration of half-maximal effect)
How it was run: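 Beta-lactamase reporter under UAS control in GeneBLAzer FXR HEK 293T cells (5000/well) measured with LiveBLAzer FRET substrate after 2 h at room temperature. Compound exposure lasted 16 h at 37C.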

[14] = qHTS assay to identify small molecule antagonists of the farnesoid-X-receptor (FXR) signaling pathway - cell viability counter screen (AID 743221; active = well fitted cell-killing curve with a large enough effect in the repeat runs, not every such curve was filed as active; note: nearly all actives have a fitted effect of over 50% in size; note: potency is the fitted concentration of half-maximal effect)
How it was run: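 After a 5 h settling period, FXR-bla HEK 293T cells receive compound and chenodeoxycholic acid (50 uM final) and incubate 16 h at 37 C; CellTiter-Glo luminescence, read after 30 min at room temperature, reports cell viability.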

[15] = biological target: Vitamin D3 receptor (Homo sapiens) (UniProt P11473); assay: qHTS assay to identify small molecule agonists of the vitamin D receptor (VDR) signaling pathway (AID 743222; calls by dose curve)
How it was run: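 In VDR-bla cells, compound-induced beta-lactamase expression is quantified by FRET substrate fluorescence. Treatment lasts 16 h at 37C; substrate develops 2 h at room temperature.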

[16] = biological target: Vitamin D3 receptor (Homo sapiens) (UniProt P11473); assay: qHTS assay to identify small molecule antagonists of the vitamin D receptor (VDR) signaling pathway (AID 743223; active = well fitted inhibition curve with a large enough effect in the signal ratio in the repeat runs, not every such curve was filed as active; the % refers to the signal ratio; note: potency is the fitted concentration of half-maximal effect)
How it was run: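 Reporter line VDR-bla; stimulus 1alpha,25-(OH)2 vitamin D3, 3 nM final; compound co-addition, 16 h 37C/5% CO2; LiveBLAzer B/G substrate 2 h RT; fluorescence intensity.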

[17] = qHTS assay for small molecule agonists of the antioxidant response element (ARE) signaling pathway - cell viability counter screen (AID 743203; calls by dose curve; note: nearly all actives have a fitted effect of over 55% in size; note: potency is the fitted concentration of half-maximal effect)
How it was run: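 Following 16 hrs of compound treatment at 37C, HepG2 cells with an ARE-controlled beta-lactamase gene were lysed with CellTiter-Glo. Luminescence was read after 30 min at room temperature.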

[18] = biological target: Peroxisome proliferator-activated receptor gamma (Homo sapiens) (UniProt P37231); assay: qHTS assay to identify small molecule antagonists of the peroxisome proliferator-activated receptor gamma (PPARg) signaling pathway (AID 743191; calls by dose curve; note: nearly all actives have a fitted effect of over 30% in size; note: potency is the fitted concentration of half-maximal effect)
How it was run: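 Beta-lactamase reporter under UAS control in HEK293H PPARg-bla cells; compound treatment 17 h at 37C. Read-out: fluorescence intensity after 1 h room-temperature incubation with LiveBLAzer B/G FRET substrate.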

[19] = qHTS assay for small molecule agonists of the antioxidant response element (ARE) signaling pathway (AID 743202; active = well fitted activation curve with a large enough effect in the signal ratio in the repeat runs, not every such curve was filed as active; the % refers to the signal ratio; note: potency is the fitted concentration of half-maximal effect)
How it was run: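 Quantitative high-throughput format in HepG2 cells bearing an integrated ARE-beta-lactamase reporter. Compound exposure lasted 16 h at 37 C, and fluorescence was read 2 h after adding LiveBLAzer B/G substrate at room temperature.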

[20] = biological target: Aryl hydrocarbon receptor (Homo sapiens) (UniProt P35869); assay: qHTS assay to identify small molecule that activate the aryl hydrocarbon receptor (AhR) signaling pathway (AID 743085); note: nearly all actives have a fitted effect of over 15% in size; note: potency is the fitted concentration of half-maximal effect;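 for activation: HG2L7.5c1 human HepG2 liver cells with stably integrated DRE-driven firefly reporter; series mostly up to about 70 µM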
How it was run: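 AhR agonist activity is inferred from enhanced light output of a DRE-controlled firefly luciferase reporter in HepG2 cells, measured with ONE-Glo following 24 h treatment at 37C.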

Measured: Potency
% is set by controls: 0 for no effect and ±100 for the full control effect.

Aryl hydrocarbon receptor (Homo sapiens), sequence (P35869 whole entry, looked up): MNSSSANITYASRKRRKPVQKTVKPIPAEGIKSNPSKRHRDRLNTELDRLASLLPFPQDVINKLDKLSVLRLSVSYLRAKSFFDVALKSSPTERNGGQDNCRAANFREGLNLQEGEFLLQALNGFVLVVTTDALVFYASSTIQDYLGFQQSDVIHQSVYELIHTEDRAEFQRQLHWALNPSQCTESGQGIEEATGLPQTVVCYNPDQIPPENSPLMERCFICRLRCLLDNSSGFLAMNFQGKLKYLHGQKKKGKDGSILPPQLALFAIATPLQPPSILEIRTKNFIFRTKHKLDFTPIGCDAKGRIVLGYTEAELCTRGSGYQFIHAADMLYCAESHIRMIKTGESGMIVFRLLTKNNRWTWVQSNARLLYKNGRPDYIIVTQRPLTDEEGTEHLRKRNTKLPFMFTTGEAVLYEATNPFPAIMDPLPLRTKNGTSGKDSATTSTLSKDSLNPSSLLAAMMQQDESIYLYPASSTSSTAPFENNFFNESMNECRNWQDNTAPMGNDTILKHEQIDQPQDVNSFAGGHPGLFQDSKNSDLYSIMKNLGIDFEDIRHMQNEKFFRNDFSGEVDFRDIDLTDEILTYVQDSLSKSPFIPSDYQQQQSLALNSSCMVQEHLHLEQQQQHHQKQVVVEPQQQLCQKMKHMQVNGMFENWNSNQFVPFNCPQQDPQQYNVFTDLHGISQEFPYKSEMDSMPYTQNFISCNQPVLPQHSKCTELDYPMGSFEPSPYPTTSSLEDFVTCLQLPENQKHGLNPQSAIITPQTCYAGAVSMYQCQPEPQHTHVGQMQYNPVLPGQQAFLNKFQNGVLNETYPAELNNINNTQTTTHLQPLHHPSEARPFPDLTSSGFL
Vitamin D3 receptor (Homo sapiens), sequence (P11473 whole entry, looked up): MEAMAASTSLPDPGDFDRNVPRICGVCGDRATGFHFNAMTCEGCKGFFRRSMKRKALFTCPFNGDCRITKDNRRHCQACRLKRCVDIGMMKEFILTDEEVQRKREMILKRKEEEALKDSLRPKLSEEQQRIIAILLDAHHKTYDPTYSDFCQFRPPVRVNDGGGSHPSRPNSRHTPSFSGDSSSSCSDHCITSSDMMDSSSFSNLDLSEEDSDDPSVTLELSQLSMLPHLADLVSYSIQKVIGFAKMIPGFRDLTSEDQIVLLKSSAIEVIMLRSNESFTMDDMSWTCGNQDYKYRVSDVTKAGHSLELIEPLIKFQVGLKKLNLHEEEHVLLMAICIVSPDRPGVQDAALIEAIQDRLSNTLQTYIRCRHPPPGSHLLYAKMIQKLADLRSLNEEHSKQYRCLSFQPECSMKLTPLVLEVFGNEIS
Bile acid receptor (Homo sapiens), sequence (Q96RI1 whole entry, looked up): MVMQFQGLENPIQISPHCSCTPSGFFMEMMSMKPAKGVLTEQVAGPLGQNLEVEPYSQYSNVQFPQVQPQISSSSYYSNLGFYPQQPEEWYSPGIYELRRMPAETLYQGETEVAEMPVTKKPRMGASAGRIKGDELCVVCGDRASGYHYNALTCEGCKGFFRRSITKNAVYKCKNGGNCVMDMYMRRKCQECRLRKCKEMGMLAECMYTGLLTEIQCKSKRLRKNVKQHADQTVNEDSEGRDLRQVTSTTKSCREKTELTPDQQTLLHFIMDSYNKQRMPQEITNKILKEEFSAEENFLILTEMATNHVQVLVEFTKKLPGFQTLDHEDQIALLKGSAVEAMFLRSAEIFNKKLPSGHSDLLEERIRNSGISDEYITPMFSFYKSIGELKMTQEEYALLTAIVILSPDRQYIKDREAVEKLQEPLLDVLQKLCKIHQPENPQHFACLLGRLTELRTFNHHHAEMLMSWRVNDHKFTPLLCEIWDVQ
Peroxisome proliferator-activated receptor gamma (Homo sapiens), sequence (P37231 whole entry, looked up): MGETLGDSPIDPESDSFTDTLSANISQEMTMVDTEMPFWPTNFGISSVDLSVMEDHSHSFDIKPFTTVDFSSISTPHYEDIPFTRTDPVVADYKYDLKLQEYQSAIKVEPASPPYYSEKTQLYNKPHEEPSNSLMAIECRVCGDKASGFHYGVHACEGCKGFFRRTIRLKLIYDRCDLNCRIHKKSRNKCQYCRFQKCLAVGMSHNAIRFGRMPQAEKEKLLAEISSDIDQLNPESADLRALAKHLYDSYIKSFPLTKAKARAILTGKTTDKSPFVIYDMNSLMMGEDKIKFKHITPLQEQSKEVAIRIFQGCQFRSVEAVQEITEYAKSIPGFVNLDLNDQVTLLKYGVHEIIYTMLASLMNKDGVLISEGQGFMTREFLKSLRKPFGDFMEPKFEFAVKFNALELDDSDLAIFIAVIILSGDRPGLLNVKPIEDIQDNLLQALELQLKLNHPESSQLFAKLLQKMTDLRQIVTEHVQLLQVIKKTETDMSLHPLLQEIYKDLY
Peroxisome proliferator-activated receptor delta (Homo sapiens), sequence (Q03181 whole entry, looked up): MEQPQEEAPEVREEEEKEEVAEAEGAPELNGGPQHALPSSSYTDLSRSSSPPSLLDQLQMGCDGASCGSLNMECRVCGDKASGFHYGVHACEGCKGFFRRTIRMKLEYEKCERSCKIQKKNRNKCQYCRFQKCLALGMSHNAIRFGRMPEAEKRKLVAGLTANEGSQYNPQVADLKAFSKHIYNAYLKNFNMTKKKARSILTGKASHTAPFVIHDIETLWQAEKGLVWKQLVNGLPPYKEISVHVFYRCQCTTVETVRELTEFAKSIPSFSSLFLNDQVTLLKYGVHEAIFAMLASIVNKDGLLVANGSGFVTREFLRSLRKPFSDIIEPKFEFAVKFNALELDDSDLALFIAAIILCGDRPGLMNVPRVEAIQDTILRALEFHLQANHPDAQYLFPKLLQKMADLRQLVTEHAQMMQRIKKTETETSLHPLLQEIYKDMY

CNC(=O)c1ccccc1
not listed: [17] | [18] | [19] | [20]
inactive: all other assays above

CN(C)[C@@H]1C(=O)C(C(N)=O)=C(O)[C@@]2(O)C(=O)C3=C(O)c4c(O)ccc(Cl)c4[C@@H](O)[C@H]3C[C@@H]12
inactive: [1] | [2] | [3] | [4] | [17] | [6] | [7] | [9] | [12] | [14]

Clc1ccccc1C(c1ccccc1)(c1ccccc1)n1ccnc1
inactive: [1] | [9] | [15] | [16]
active: [4] 24.5 µM | [17] 30.6 µM | [7] 54.9 µM | [12] 54.9 µM
inactive and 54.5 µM (active): [2]

Fc1ccc(C(c2ccc(F)cc2)N2CCN(C/C=C/c3ccccc3)CC2)cc1
inactive: [1] | [2] | [18] | [12] | [13]

CC(C)(C)c1ccc(C(=O)CCCN2CCC(OC(c3ccccc3)c3ccccc3)CC2)cc1
active: [17] 29.8 µM | [5] 29.8 µM | [9] 16.8 µM | [12] 26.6 µM
inactive: [1] | [2] | [13]

CCOC(=O)/C=C(C)/C=C/C=C(C)/C=C/c1c(C)cc(OC)c(C)c1C
inactive: [1] | [2] | [4] | [17] | [5] | [7] | [9] | [12] | [14]

CCC(C)Nc1ccc(NC(C)CC)cc1 (configuration not stated)
inactive: [13]
active: [1] 8.8 µM | [2] 55.5 µM | [4] 12.5 µM | [17] 7.84 µM | [5] 22.3 µM | [7] 12.5 µM | [9] 22.3 µM | [12] 22.3 µM | [14] 35.3 µM

CCCCN1C(=O)[C@@H]([C@H](O)C2CCCCC2)NC(=O)C12CCN(Cc1ccc(Oc3ccc(C(=O)O)cc3)cc1)CC2
inactive: [1] | [4] | [5] | [6] | [7] | [9] | [10] | [14]
active: [2] 8.63 µM

C=CC(=O)OCC(CO)(COCC(COC(=O)C=C)(COC(=O)C=C)COC(=O)C=C)COC(=O)C=C
inactive: [15]
active: [1] 1.7 µM | [2] 6.04 µM | [4] 3.05 µM | [17] 8.53 µM | [5] 2.72 µM | [7] 3.05 µM | [9] 5.43 µM | [10] 4.31 µM | [12] 4.31 µM | [16] 2.72 µM

C=CC(=O)OCC(CO)(COC(=O)C=C)COC(=O)C=C
active: [1] 2.18 µM and 4.86 µM | [2] 13.7 µM and 27.3 µM | [4] 11 µM and 4.36 µM | [17] 61.3 µM and 30.6 µM | [5] 3.9 µM and 2.45 µM | [7] 6.94 µM and 11 µM | [9] 19.6 µM and 13.8 µM | [12] 19.6 µM and 17.4 µM | [14] 34.8 µM and 30.9 µM

CC(C)(C)c1ccc(C(=O)O)cc1
not listed: [3] | [8] | [10] | [16] | [18] | [20]
inactive: all other assays above

N#CSc1ccc(N)c([N+](=O)[O-])c1
inactive: [17] | [5] | [13]
active: [1] 38.8 µM | [7] 55.3 µM | [9] 49.3 µM

Nc1c2ccccc2nc2ccccc12
active: [20] 11.9 µM and 13.5 µM | [19] 4.22 µM | [17] 24 µM | [8] 26.6 µM | [13] 9.44 µM
inactive: [4] | [7] | [9] | [12] | [14]

CC(C)n1nc(-c2cc3cc(O)ccc3[nH]2)c2c(N)ncnc21
active: [20] 3.76 µM | [2] 0.75 µM | [7] 13.3 µM
inactive: [8] | [14]

CCCCCCCCS(=O)C(C)Cc1ccc2c(c1)OCO2 (configuration not stated)
inactive: [2] | [4] | [13]
active: [20] 27.8 µM | [18] 56 µM | [19] 19.7 µM | [7] 50 µM

COc1cc(-c2nc(NC(=O)c3cc4cc(C)cc(C)c4n3CC(=O)O)sc2CCC2CCCCC2)c(OC)cc1Cl
active: [3] 35.7 µM | [4] 8.96 µM | [7] 10 µM | [9] 20.1 µM | [12] 12.7 µM | [14] 14.2 µM
inactive: [20] | [2]

NC(=O)N1C(=O)C(C(=O)c2cc(Cl)cs2)c2cc(F)c(Cl)cc21 (configuration not stated)
active: [20] 24.3 µM | [2] 12.2 µM | [4] 13.8 µM | [17] 8.63 µM | [7] 17.4 µM | [9] 15.5 µM | [10] 13.8 µM | [12] 3.89 µM | [14] 24.5 µM
inactive: [5]

NC(=NCCCCCCN=C(N)/N=C(\N)Nc1ccc(Cl)cc1)/N=C(\N)Nc1ccc(Cl)cc1
inactive: [20] | [2] | [3]
active: [9] 19.8 µM [middle of 4 runs] | [14] 19.4 µM and 43.4 µM

Fc1ccc([C@@H]2CCNC[C@H]2COc2ccc3c(c2)OCO3)cc1
inactive: [20] | [4] | [6] | [8] | [11] | [13]
active: [2] 26.6 µM | [17] 29.8 µM | [7] 13.3 µM

CCOc1nc2cccc(C(=O)OC(C)OC(=O)OC3CCCCC3)c2n1Cc1ccc(-c2ccccc2-c2nn[nH]n2)cc1 (configuration not stated)
active: [4] 9.76 µM | [17] 30.6 µM | [5] 13.8 µM | [7] 17.4 µM | [9] 17.4 µM | [12] 15.5 µM
inactive: [20] | [13]
